From PubChem BioAssay AID449762 (Southern Research Specialized Biocontainment Screening …, 2010)
The campaign covered roughly 330,000 compounds. About 1,900 (0.58%) were called active. Roughly 4% stayed inconclusive and do not appear here. The list is a sample of the results. Potency and affinity values are given separately. Values without a mark were called inactive. Rule as the data show it: inconclusive = inhibition above about 70% without an active follow-up result; inactive = below that.

Assay: M. tuberculosis growth inhibition, HTS (AID 449762);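 also: bacterial growth assessed after seven days of incubation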
Details: M. tuberculosis H37Rv growth inhibition, 7H9 media; at 25 µM; active compounds read high

For Cc1c(C(=O)N2CCN(c3ccccn3)CC2)cccc1[N+](=O)[O-], which inhibition is on record?
The inhibition was 3.8%.

Which inhibition does the source give for O=C(NNS(=O)(=O)c1ccccc1[N+](=O)[O-])c1ccc(O)cc1 here?
Its inhibition is 13.9%.

With COC(=O)[C@]1(Cc2ccccc2)N[C@H](CN(C)C(=O)c2ccc(C)cc2)[C@@H]2C(=O)N(C)C(=O)[C@@H]21 as the molecule, how does the inhibition read?
The inhibition was 2.73%.

Which inhibition does the source give for CCC1(C)N=C(c2ccc3c(c2)OCO3)CC(c2ccccc2O)N1 (stereo unspecified) here?
The inhibition was -5.31%.

For CCOc1ccccc1C1N=C(c2ccc(OC)cc2)CC(c2ccccc2O)N1 (stereo unspecified), which inhibition is on record?
The inhibition was 13%.

Which inhibition does the source give for COc1cccc2cc(C(=O)N3CCCCC3C)c(=O)oc12 (stereo unspecified) here?
The inhibition was -7.25%.

With COC(=O)c1c(N)n(CCCN2CCOCC2)c2nc3ccccc3nc12 as the molecule, how does the inhibition read?
The inhibition was 4.91%.

For COCCOC(=O)c1c(N)n(CCCN2CCOCC2)c2nc3ccccc3nc12, which inhibition is on record?
The inhibition was 0.66%.

With Cc1[nH]c2ccccc2c1/C=N/NC(=O)CNC(=O)c1ccco1 as the molecule, how does the inhibition read?
The inhibition was 1.49%.

For COCCn1c(=S)[nH]c2cc(C(=O)N3CCc4ccccc4C3)ccc2c1=O, which inhibition is on record?
Its inhibition is 5.9%.

For CC[C@H](C)[C@H](NC(N)=O)C(=O)NCCc1ccc(Cl)cc1Cl, which inhibition is on record?
Its inhibition is -2.03%.

Which inhibition does the source give for Cc1ccc(CNc2ccc3nnc(-c4ccccc4)n3n2)cc1 here?
Its inhibition is -2.25%.

With Clc1ccc(CNc2ccc3nnc(-c4ccccc4)n3n2)cc1 as the molecule, how does the inhibition read?
Its inhibition is -9.56%.

With Cc1cc(C)n(CCOC(=O)C2C(C=C(Cl)Cl)C2(C)C)n1 (stereo unspecified) as the molecule, how does the inhibition read?
The inhibition was 6.12%.

Which inhibition does the source give for C=C1c2cccc(O)c2C(O)=C2C(=O)[C@]3(O)C(O)=C(C(N)=O)C(=O)[C@@H](N(C)C)[C@@H]3[C@@H](O)[C@H]12 here?
Its inhibition is 69.5%.

With CN(C)[C@@H]1C(=O)C(C(N)=O)=C(O)[C@@]2(O)C(=O)C3=C(O)c4c(O)cccc4[C@@](C)(O)[C@H]3C[C@@H]12 as the molecule, how does the inhibition read?
Its inhibition is 22.5%.

For CN(C)[C@@H]1C(=O)C(C(N)=O)=C(O)[C@@]2(O)C(=O)C3=C(O)c4c(O)cccc4[C@@](C)(O)[C@H]3[C@H](O)[C@@H]12, which inhibition is on record?
The inhibition was 31.9%.

With CSC(=NC#N)N1CCN(c2c(C)cccc2C)CC1 as the molecule, how does the inhibition read?
Its inhibition is -2.97%.

For CC(C)CCNC(=O)C1CC(c2cccc(F)c2)=NO1 (stereo unspecified), which inhibition is on record?
The inhibition was -4.76%.

For O=C(NC1CCCC1)C1CCCN1S(=O)(=O)c1cccc2cccnc12 (stereo unspecified), which inhibition is on record?
The inhibition was -5.92%.

With CC1CCCC(NC(=O)C2CCN(C(=O)Nc3ccccc3)CC2)C1C (stereo unspecified) as the molecule, how does the inhibition read?
Its inhibition is -2.53%.

With CCC(C)[C@H](NC(=O)[C@H](Cc1ccccc1)n1c(=O)[nH]c2ccccc2c1=O)C(=O)N1CCC(C(=O)O)CC1 (stereo partly specified) as the molecule, how does the inhibition read?
Its inhibition is -6.06%.

With O=C(COC(=O)c1cnc(Cl)c(Cl)c1)c1ccc(F)cc1 as the molecule, how does the inhibition read?
The inhibition was 2.14%.

For O=C(OCC(=O)N1CCCC1)c1cnc(Cl)c(Cl)c1, which inhibition is on record?
The inhibition was 2.91%.

For O=C(OCC(=O)N1CCOCC1)c1cnc(Cl)c(Cl)c1, which inhibition is on record?
Its inhibition is -0.51%.

For COc1ccc(N2CCN(C(=O)C(C)(C)Oc3ccc(Cl)cc3)CC2)cc1, which inhibition is on record?
Its inhibition is 2.08%.

With CCOc1ccc(C(C)=O)cc1COC(=O)c1cnc(Cl)c(Cl)c1 as the molecule, how does the inhibition read?
The inhibition was -3.39%.

For CC(C)(Oc1ccc(Cl)cc1)C(=O)OCC(=O)N1CCCC1, which inhibition is on record?
The inhibition was -3.13%.

Which inhibition does the source give for O=c1[nH]cc(S(=O)(=O)Nc2ccc3c(c2)OCO3)c(=O)[nH]1 here?
Its inhibition is 7.53%.

Which inhibition does the source give for COc1ccc2nc(N3C(=O)C(O)=C(C(=O)c4ccco4)C3c3ccccc3OC)sc2c1 (stereo unspecified) here?
The inhibition was 0.62%.

With COc1cccc(C2CC(c3ccccc3OC)n3ncnc3N2)c1 (stereo unspecified) as the molecule, how does the inhibition read?
The inhibition was -5.17%.

Which inhibition does the source give for CC(=O)N/C(=C\c1ccccc1)C(=O)NC(C)C(=O)O (stereo unspecified) here?
Its inhibition is -2.83%.

For O=C(COC(=O)c1cc2ccccc2cc1O)Nc1cccnc1Cl, which inhibition is on record?
The inhibition was -17%.

Which inhibition does the source give for C=CCNC(=O)N1CCc2[nH]c3ccc(F)cc3c2C1 here?
The inhibition was -1.16%.

For CC(OC(=O)Cc1n[nH]c(=O)c2ccccc12)C(=O)Nc1ccc(F)cc1Cl (stereo unspecified), which inhibition is on record?
Its inhibition is -10.4%.

For Cn1c(C(=O)N(Cc2ccccc2)Cc2ccccn2)cc2sccc21, which inhibition is on record?
Its inhibition is -2.09%.

Which inhibition does the source give for Cc1cccc(C(=O)OCC(=O)Nc2ccccc2C(=O)NC2CC2)c1 here?
The inhibition was -11.3%.

Which inhibition does the source give for Cn1c(SCC(=O)c2ccc3c(c2)OCCO3)nnc1C(F)(F)F here?
The inhibition was -5.9%.

With O=C(/C=C/c1c(F)cccc1Cl)c1ccc(O)cc1 as the molecule, how does the inhibition read?
Its inhibition is -0.9%.

With O=C(/C=C/c1ccc[nH]1)c1ccc(F)cc1 as the molecule, how does the inhibition read?
The inhibition was 2.02%.

Which inhibition does the source give for Cc1cc(C)n2c(Br)c(CSc3nc4ccccc4s3)nc2n1 here?
Its inhibition is -0.87%.

Which inhibition does the source give for CC(NC(=O)CSC(=S)N1CCCC1)c1ccc(S(N)(=O)=O)cc1 (stereo unspecified) here?
The inhibition was -7.22%.

For Cc1cc(/C=N/NC(=O)c2cccs2)c(C)n1-c1ccccc1, which inhibition is on record?
Its inhibition is 3.6%.

Which inhibition does the source give for Cc1cc(/C=N/NC(=O)c2cccs2)c(C)n1-c1cnccn1 here?
Its inhibition is 11.2%.

For Cc1ccc(C)c(OCC(=O)NNC(=O)CCN2CCN(c3ccccc3)CC2)c1, which inhibition is on record?
The inhibition was 7.6%.

Which inhibition does the source give for COc1cccc(NC(=O)CSc2nnc(-c3cc(C)[nH]n3)n2N)c1 here?
The inhibition was 7.87%.

With CCc1cc2c(=O)c(-c3nc4ccccc4n3C)c(C)oc2c(CN2CCCCC2)c1O as the molecule, how does the inhibition read?
The inhibition was -5.94%.

Which inhibition does the source give for CCc1cc2c(=O)c(-c3cnn(-c4ccccc4)c3)c(C(F)(F)F)oc2c(CN(C)C)c1O here?
Its inhibition is 5.42%.

For CC1CN(C(=O)CCC(=O)N2CCN(c3cccc(C(F)(F)F)c3)CC2)c2ccccc2O1 (stereo unspecified), which inhibition is on record?
Its inhibition is 9.11%.

Which inhibition does the source give for COc1ccccc1NC(=O)N(Cc1ccccc1)C1=NCC(C)S1 (stereo unspecified) here?
The inhibition was 6.61%.

With CCOC(=O)c1c(C)n(C)c2ccc(OCC(O)CNCCc3ccccc3)cc12 (stereo unspecified) as the molecule, how does the inhibition read?
The inhibition was 15.2%.

Which inhibition does the source give for OC(CNCC1CCCO1)COc1ccc(OCC(O)CNCC2CCCO2)cc1 (stereo unspecified) here?
The inhibition was 5.75%.

For COc1ccc(N2CCN(C(=O)c3sc4ncn(CC(=O)N5CCCCC5C)c(=O)c4c3C)CC2)cc1 (stereo unspecified), which inhibition is on record?
Its inhibition is -4.52%.

For O=C(CSc1nn(-c2ccc(Cl)cc2)c(=S)s1)NCC1CCCO1 (stereo unspecified), which inhibition is on record?
Its inhibition is 69.3%.

For O=C(CSc1nc(-c2ccc(F)cc2)cs1)NCC1CCCO1 (stereo unspecified), which inhibition is on record?
Its inhibition is -0.07%.

Which inhibition does the source give for CCCCCCCCCCSc1n[nH]c(NC(C)=O)n1 here?
The inhibition was 4.39%.
